From PubChem
FEN1 inh: qHTS Assay for the Inhibitors of Human Flap endonuclease 1 (FEN1). Recombinant FEN1 flap cleavage, fluorescence, 15 min. Potency, µM (highest dose often 114 µM), inactives show top-dose activity change, negative = inhibition, most hits filed as inhibitors. 390,000 compounds, 0.35% hits. AID 588795, 2011; note: potency is the fitted concentration of half-maximal effect; nearly all actives have a fitted effect of over 65% in size
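Read-out was taken twice, immediately and after 15 min, following addition of 50 nM substrate to 10 nM FEN1 that had sat with test compound for 15 min at room temperature. Curves came from a four-parameter Hill model.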
KAT2A inh: qHTS Assay for Inhibitors of GCN5L2; GCN5L2 HAT assay, ThioGlo1 CoA-SH fluorescence; Potency, µM (highest dose often 58.9 µM), inactives show at the highest dose activity change, negative = inhibition, most hits filed as inhibitors; 390,000 compounds, 0.21% hits; AID 504327, 2011; note: potency is the fitted concentration of half-maximal effect
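GCN5L2 (20nM final) in 50mM HEPES, 0.1mM EDTA pH 7.5, 0.01% Tween-20 was preincubated 15 min at room temperature with compound, then given ThioGlo1 (50uM), H3(1-25) peptide (75uM) and acetyl-CoA (70uM); CoA-thiol fluorescence (Ex340/Em540) was read at 0 and 20 min.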
APEX1 inh: qHTS Assay for Inhibitors of the Human Apurinic/apyrimidinic Endonuclease 1 (APE1); 350,000 compounds, 0.35% hits; Potency, µM (titrated, usually from 65.8 µM), without a hit: at the highest dose activity change, negative = inhibition, hits mostly inhibitors; recombinant APE1, TAMRA/BHQ-2 abasic DNA cleavage fluorescence; DNA repair nuclease/redox regulator APEX1 (Homo sapiens), P27695;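 note: potency is the fitted concentration of half-maximal effect; plate controls were vehicle for no effect and reference inhibitor for full effect; nearly all actives have a fitted effect of over 55% in size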
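Enzyme (0.75 nM final) and test compound are incubated 15 min at room temperature before adding 50 nM quenched THF abasic-site duplex. Cleavage dequenches TAMRA, followed at 525/598 nm over three reads one minute apart.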
RECQ1 helicase: qHTS Assay for Inhibitors of RecQ-Like Dna Helicase 1 (RECQ1); ATP-dependent DNA helicase Q1 (Homo sapiens), P46063; RECQ1 DNA unwinding, red fluorescence kinetic read; Potency, µM (series often up to 57.3 µM), for the others: at the highest dose activity, negative = inhibition, most hits filed as inhibitors; 240,000 compounds, 0.54% hits;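 note: potency is the fitted concentration of half-maximal effect; plate controls were vehicle for no effect and no enzyme for full effect; nearly all actives have a fitted effect of over 30% in size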
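50 nM RECQ1T1 preincubated 15 min with compound in Tris pH 8.0 buffer with MgCl2, DTT, Tween-20 and 2.5 ug/ml poly(dI-dC); started with 200 nM TAMRA/BHQ-2 forked duplex and 2 mM ATP. Unwinding read as fluorescence (525/598 nm), two reads 2 h apart.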
PI5P4K alpha inh: qHTS for Inhibitors of phosphatidylinositol 5-phosphate 4-kinase (PI5P4K); 330,000 compounds, 1.2% hits; PI5P4Kalpha enzyme, ADP-Glo luminescence, 60 min; stronger effect = lower value; Phosphatidylinositol 5-phosphate 4-kinase type-2 alpha (Homo sapiens), P48426; max response, %; AID 652105, 2013; active = max response of -50% or lower; inconclusive = between -30% and -50%; inactive = -30% or higher; note: value at the top dose of about 77 µM
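Compounds were pin-transferred onto PI5P4Kalpha and substrate in HEPES pH 7.4 buffer with EGTA, CHAPS and 5% DMSO. ATP (5 microM final) started the reaction, which ran 60 minutes at room temperature before ADP-Glo detection.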
BLM inh: qHTS Assay for Inhibitors of Bloom's syndrome helicase (BLM); Potency, µM (titrated, usually from 56.1 µM), for the others: at the highest dose activity change, negative = inhibition, hits mostly inhibitors; AID 2528, 2010; recombinant BLM DNA unwinding, fluorescence dequenching; 350,000 compounds, 0.2% hits;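 note: potency is the fitted concentration of half-maximal effect; plate controls were vehicle for no effect and no enzyme for full effect; nearly all actives have a fitted effect of over 35% in size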
Target sequence (P54132 whole entry, looked up): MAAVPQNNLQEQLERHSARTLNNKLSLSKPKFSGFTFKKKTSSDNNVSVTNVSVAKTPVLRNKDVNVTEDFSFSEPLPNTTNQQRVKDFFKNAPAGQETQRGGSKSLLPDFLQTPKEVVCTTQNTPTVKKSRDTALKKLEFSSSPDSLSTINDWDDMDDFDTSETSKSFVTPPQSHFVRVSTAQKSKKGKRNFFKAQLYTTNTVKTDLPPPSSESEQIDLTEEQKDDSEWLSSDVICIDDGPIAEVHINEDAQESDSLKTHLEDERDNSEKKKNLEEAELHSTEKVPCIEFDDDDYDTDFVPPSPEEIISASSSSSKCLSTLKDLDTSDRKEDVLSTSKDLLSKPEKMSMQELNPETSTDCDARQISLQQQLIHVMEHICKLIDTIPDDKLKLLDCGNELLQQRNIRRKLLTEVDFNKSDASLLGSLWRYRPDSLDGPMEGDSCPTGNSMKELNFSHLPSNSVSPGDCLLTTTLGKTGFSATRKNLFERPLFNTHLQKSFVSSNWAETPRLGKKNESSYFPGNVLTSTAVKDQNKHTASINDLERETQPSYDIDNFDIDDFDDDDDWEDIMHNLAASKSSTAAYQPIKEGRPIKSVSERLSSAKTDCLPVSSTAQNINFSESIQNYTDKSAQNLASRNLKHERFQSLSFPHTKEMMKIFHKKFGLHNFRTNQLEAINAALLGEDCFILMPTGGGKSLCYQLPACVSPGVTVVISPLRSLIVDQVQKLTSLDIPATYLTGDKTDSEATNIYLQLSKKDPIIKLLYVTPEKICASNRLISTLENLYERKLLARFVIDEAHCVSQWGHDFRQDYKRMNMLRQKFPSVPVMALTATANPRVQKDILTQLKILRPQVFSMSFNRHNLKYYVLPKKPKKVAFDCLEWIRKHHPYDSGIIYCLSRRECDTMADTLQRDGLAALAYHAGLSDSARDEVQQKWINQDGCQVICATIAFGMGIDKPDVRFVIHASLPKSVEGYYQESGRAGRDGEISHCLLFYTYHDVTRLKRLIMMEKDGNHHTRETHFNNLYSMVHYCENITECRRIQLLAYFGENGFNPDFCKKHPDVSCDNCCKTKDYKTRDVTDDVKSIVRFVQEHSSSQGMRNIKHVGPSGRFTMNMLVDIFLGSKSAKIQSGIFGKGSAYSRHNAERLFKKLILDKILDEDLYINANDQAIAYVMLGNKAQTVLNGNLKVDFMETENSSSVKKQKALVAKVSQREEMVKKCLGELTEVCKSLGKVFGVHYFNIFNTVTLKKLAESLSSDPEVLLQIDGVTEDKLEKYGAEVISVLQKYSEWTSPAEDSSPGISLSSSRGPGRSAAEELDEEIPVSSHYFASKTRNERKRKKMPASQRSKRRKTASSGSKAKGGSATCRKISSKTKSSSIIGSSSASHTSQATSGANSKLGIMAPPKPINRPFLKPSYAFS
An asterisk follows results filed as active; i = inactive; ? = inconclusive; · = no result shown. An excerpt weighted towards active compounds, which were near 1.5% of everything screened. Unless noted, calls come from the whole dose curve; as a rule, active = well fitted curve in the direction sought with a large enough effect; inconclusive = small, poorly fitted or top-dose-only effect, or another doubt; inactive = no such curve, though single readings can be large; an effect the other way counts as inactive or inconclusive. Unless noted, % is set by controls: 0 for no effect and ±100 for the full control effect.

SMILES	FEN1 inh	KAT2A inh	APEX1 inh	RECQ1 helicase	PI5P4K alpha inh	BLM inh
CCOc1cc(Br)cc(/C=C2\SC(=Nc3ccccc3)NC2=O)c1O	-30%	-9%	-4%	·	-62*	-6%
COC1=C(Nc2ccc(OC)cc2)C(=O)c2ccccc2C1=O	-15%	0%	4%	i	-12	-11%
COc1ccc(/C=C(\C#N)c2nc3ccc(C)cc3[nH]2)cc1Oc1ccc(C(F)(F)F)cc1[N+](=O)[O-]	-8%	2.8µM*	-6%	9%	-10	-7%
O=c1c(O)c(-c2ccc(O)c(O)c2)oc2c(OC[C@@H]3O[C@@H](O)[C@@H](O)[C@H](O)[C@H]3O)c(O)cc(O)c12	·	·	2.5µM*	-12%	·	1%
O=c1c(-c2ccccc2)coc2cc(O)cc(O)c12	·	28µM*	?	-13%	·	22µM*
C#CCNC(=O)C1=C[C@H](c2ccc(C#C)cc2)C[C@H](OCc2ccc(CO)cc2)O1	0%	·	·	·	-59*	·
O=c1cc(-c2c(O)c3ccccc3n(Cc3ccccc3)c2=O)[nH][nH]1	?	-17%	-3%	?	?	-13%
COC(=O)N1CCCc2cc(S(=O)(=O)NCc3ccccc3)ccc21	-8%	-8%	·	·	·	-3%
O=[N+]([O-])c1cccc(-c2ccc(/C=N/NC(=S)Nc3ccccc3)o2)c1	8%	-2%	-4%	7%	5	-2%
O=S(=O)(c1cccs1)N1CCN(c2nc(-c3cccs3)nc3ccccc23)CC1	2%	·	·	·	·	·
COc1ccccc1Oc1coc2c(CN(C)C)c(O)ccc2c1=O	4%	-17%	14%	-4%	1	-2%
O=[N+]([O-])c1cc(/C=N\Nc2nc(-c3ccccc3)cs2)ccc1O	?	?	8%	?	-63*	-12%
CCN1C(=O)/C(=C/C=C2\N(CC)c3cc(S(=O)(=O)N(C)C)ccc3N2c2ccccc2)SC1=S	-19%	-1%	-7%	0.79µM*	-9	50%
CC(=O)NC(Cc1ccc([N+](=O)[O-])cc1)C(=O)NCC(N)C(=O)c1ccccc1 (stereo not drawn)	-2%	·	·	·	·	·
COc1ccc(CN(Cc2ccccc2)C(=O)c2ccno2)cc1COc1ccc(NC(C)=O)cc1	-9%	·	·	·	·	·
CN=C(c1ccco1)n1c(=S)nc(-c2ccco2)n(C)c1=S	-13%	-20%	?	-3%	-68*	-10%
CN(Cc1ccccc1)/[N+]([O-])=N/Oc1ccc([N+](=O)[O-])cc1[N+](=O)[O-]	1%	·	·	·	·	·
CC1=C(C(=O)OCc2ccccc2)C(c2ccc(C#N)cc2)NC(=O)N1CCCC(=O)O (stereo not drawn)	2%	-1%	29%	2%	-90*	-11%
O=C(CSc1ncnc2scc(-c3ccccc3)c12)Nc1ccc(C(=O)O)cc1	2%	-3%	-1%	-8%	-85*	-8%
COC(=O)c1ccc([C@H]2Nc3ccc(S(=O)(=O)Nc4ccc(F)cc4)cc3[C@H]3C=CC[C@H]32)cc1	-20%	-6%	·	·	·	-21%
O=C1c2ccccc2C(=O)c2[nH]c(=O)[nH]c21	?	-2%	-18%	·	-69*	-27%
O=C(CN1C(=O)CSC1=O)Nc1ccc2c(c1)OCCO2	-7%	-7%	-2%	-2%	-55*	-3%
O=C(CNC(=O)c1ccc(F)cc1)N/N=C/c1ccc(O)c([N+](=O)[O-])c1	-1%	-6%	2%	-7%	-65*	-2%
Cc1cccc(OCCC(=O)NO)c1	31%	·	·	·	·	·
C=CCNS(=O)(=O)c1cccc2cc(C(=O)O)c(O)cc12	0%	?	0%	-3%	-57*	-4%
SMILES	FEN1 inh	KAT2A inh	APEX1 inh	RECQ1 helicase	PI5P4K alpha inh	BLM inh
CC[C@H](C)[C@H](NC(=O)[C@H](Cc1ccccc1)NC(=O)[C@H](CCC(=O)O)NC(=O)[C@H](CCCCN)NC(=O)[C@H](C)NC(=O)[C@H](C)NC(=O)[C@H](CCC(N)=O)NC(=O)CNC(=O)[C@H](CCC(=O)O)NC(=O)[C@H](CC(C)C)NC(=O)[C@H](Cc1ccc(O)cc1)NC(=O)[C@H](CO)NC(=O)[C@H](CO)NC(=O)[C@@H](NC(=O)[C@H](CC(=O)O)NC(=O)[C@H](CO)NC(=O)[C@@H](NC(=O)[C@H](Cc1ccccc1)NC(=O)[C@@H](NC(=O)CNC(=O)[C@H](CCC(=O)O)NC(=O)[C@H](C)NC(=O)[C@@H](N)Cc1cnc[nH]1)[C@@H](C)O)[C@@H](C)O)C(C)C)C(=O)N[C@@H](C)C(=O)N[C@@H](Cc1c[nH]c2ccccc12)C(=O)N[C@@H](CC(C)C)C(=O)N[C@H](C(=O)N[C@@H](CCCCN)C(N)=O)C(C)C	·	-22%	?	-22%	·	1%
Cc1ccc(C)c2c(C)ccnc12	12%	·	·	·	·	·
CN(C)/[N+]([O-])=N/Oc1ccc([N+](=O)[O-])cc1[N+](=O)[O-]	-3%	·	·	·	·	·
Cc1[nH][nH]c(=O)c1C(c1ccc(-c2cccc(Cl)c2)o1)c1c(C)[nH][nH]c1=O	-17%	-10%	11%	11%	-15	?
N#Cc1c2c(c(Cl)n3c1nc1ccccc13)CCCC2	-1%	·	·	·	·	·
COc1ccc(OC)c(CCNC(=O)CSc2ccsc2[N+](=O)[O-])c1	9%	-5%	-7%	i	-55*	-8%
CCN(CC)C(=O)c1c(C)[nH]c(=S)c(C#N)c1-c1ccco1	0%	-24%	-6%	-21%	-96*	-25%
CCOc1cc(/C=C2\SC(=Nc3ccc(CC)cc3)NC2=O)ccc1OCC(=O)O	?	-17%	?	·	-91*	-13%
O=C(O)c1ccccc1NC(c1ccccc1)c1ccc2cccnc2c1O (stereo not drawn)	-11%	·	·	·	-57*	·
O=C(NCCN1C(=O)S/C(=C\c2cccnc2)C1=O)C1=NN(c2ccccc2)C(=O)CC1	-2%	-7%	1%	i	-67*	-13%
COc1ccc(S(=O)(=O)CC(=O)c2cc3cc(Br)ccc3oc2=O)cc1	?	?	8%	·	-75*	-14%
CCc1nnc(NC(=O)c2cc(-c3ccccn3)nc3ccccc23)s1	-20%	2%	15%	-11%	2	0%
CCOC1=C/C(=C/c2c(N)n3oc(C)cc3nc2=O)C=CC1=O	·	-6%	0%	-7%	·	0%
CCc1c(C)c2cc(Cl)c(O)c(CN(C)C)c2oc1=O	-7%	28µM*	7%	i	·	-2%
O=C(O)c1ccc(NCCc2ccc(Cl)cc2)c([N+](=O)[O-])c1	-4%	-5%	2%	10%	-56*	-1%
COC(=O)c1sccc1NC(=O)c1c(Cl)cccc1Cl	-2%	-5%	2%	·	1	-2%
Cc1cc(NC(=O)CSc2[nH]c(=O)cc(C(F)(F)F)c2C#N)no1	19%	-3%	2%	·	-75*	·
CCOC(=O)C1=C(COC(=O)c2sccc2C)NC(=O)NC1C (stereo not drawn)	14%	-1%	-16%	·	1	·
CSC1=NSC2=NC(=O)/C(=C/c3coc4ccc(O)cc4c3=O)C(=N)N12	45µM*	-11%	?	-10%	-74*	-18%
